# In the library only some 7.3% were active in any assay of this set; here they are far more common.
# AmpC detergent – qHTS Inhibitors of AmpC Beta-Lactamase (assay with detergent) | P00811 | AmpC hydrolysis of nitrocefin, absorbance 480 nm, 0.01% Triton | Potency, µM (top dose mostly 114 µM), most hits filed as inhibitors | 370,000 compounds, 0.041% hits | AID 485294, 2010; note: nearly all actives have a fitted effect of over 25% in size
# Target sequence (P00811 whole entry, looked up): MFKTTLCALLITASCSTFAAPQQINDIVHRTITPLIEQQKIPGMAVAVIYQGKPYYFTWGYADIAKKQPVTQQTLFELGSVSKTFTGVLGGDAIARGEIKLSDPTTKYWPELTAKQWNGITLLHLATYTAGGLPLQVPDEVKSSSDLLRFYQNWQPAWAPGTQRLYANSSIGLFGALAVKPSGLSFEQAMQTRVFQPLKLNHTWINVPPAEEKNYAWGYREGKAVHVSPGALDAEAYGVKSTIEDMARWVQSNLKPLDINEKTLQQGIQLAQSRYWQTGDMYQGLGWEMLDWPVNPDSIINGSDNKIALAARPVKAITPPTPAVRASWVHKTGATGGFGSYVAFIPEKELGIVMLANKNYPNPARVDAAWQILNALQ
#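 20 mM phosphate pH 7.0 + 0.01% (detergent screen) or 0.0001% Triton X-100; 5.3 nM AmpC reagent; cpd preinc 15 min RT; nitrocefin (800 uM stock) to start; A480 q20 s × 4 min; Activity was normalised to no-enzyme and no-compound control wells.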
# HCMV inh – qHTS Assay for inhibitors of the human cytomegalovirus (HCMV); activity change, negative = inhibition, % at 57.5 µM; 410,000 compounds, 4.5% hits; HFF cells, HCMV-luciferase reporter, 72 h; hits give low values; AID 1259415, 2018; in the data active = activity change below about -60%; inconclusive = no clear call, values can overlap the other calls; inactive = above about -39%
#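 Screen run at 2 compound doses on HFFs infected with reporter HCMV, MOI 1 PFU/cell. Luciferase activity from cell lysates at 72 h post infection gave inhibition relative to buffer-only and Salinomycin wells.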
# HCV inh – qHTS Assay for Inhibitors of Hepatitis C Virus (HCV); 340,000 compounds, 3.4% hits; AID 651820, 2012; Huh7.5.1 HCVcc-Cre infection, luciferase reporter, 44 h; Potency, µM (doses to about 41.8 µM), usual class: inhibitors
#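 A cell-based infection assay in which seeded cells (1,000 per well) receive test compound after 4 h, are inoculated with HCVcc-Cre at approximately 0.5 moi, and are incubated 44 h before luminescence detection.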
# FMDV antiviral – High Throughput Screening for Foot and Mouth Disease Virus Antivirals. FMDV antiviral cell-based qHTS. Potency, µM (series often up to 57.9 µM), actives largely listed as inhibitors. 410,000 compounds, 1.2% hits; calls by dose curve; tested in HEK293T cells; note: read-out not given here; nearly all actives have a fitted effect of over 45% in size
# AmpC no deterg – qHTS Inhibitors of AmpC Beta-Lactamase (assay without detergent); AID 485341, 2010; P00811; AmpC nitrocefin hydrolysis, absorbance 480 nm, 0.0001% Triton; Potency, µM (highest dose often 57.1 µM), usual class: inhibitors; 330,000 compounds, 0.52% hits; note: nearly all actives have a fitted effect of over 20% in size
#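 20 mM phosphate pH 7.0 + 0.01% (detergent screen) or 0.0001% Triton X-100; 5.3 nM AmpC reagent; cpd preinc 15 min RT; nitrocefin (800 uM stock) to start; A480 q20 s × 4 min; Activity was normalised to no-enzyme and no-compound control wells.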
# A number is an active result; n = inactive; u = inconclusive; x = no result given. Unless noted, calls come from the whole dose curve; as a rule, active = well fitted curve in the direction sought with a large enough effect; inconclusive = small, poorly fitted or top-dose-only effect, or another doubt; inactive = no such curve, though single readings can be large; an effect the other way counts as inactive or inconclusive.
SMILES,AmpC detergent,HCMV inh,HCV inh,FMDV antiviral,AmpC no deterg
O=C(/C=C/c1ccc(O)c(O)c1)NC(=O)c1ccccc1O,n,n,n,n,n
C[n+]1c(-c2ccccc2)cc(-c2ccc(O)cc2)cc1-c1ccccc1,n,n,n,n,n
COc1cccc(-c2ccc3ncnc(NCc4cccc(C)c4)c3c2)c1,u,-85.6,x,n,n
Cc1ccccc1C(=O)N1CCN(c2ccc(NC(=S)NC(=O)c3ccco3)cc2)CC1,n,-87,n,25µM,n
CC1=C(C(=O)N2CCCCCC2)CC(CC(=O)NCCCN(C)C)C(=O)N1CCCN1CCCC1=O (stereo unspecified),x,n,x,x,x
OCCN1CCOCCN(CCO)CCOCC1,n,-92.1,n,n,n
Clc1ccc2c(N/N=C/c3ccc(Br)cc3)ccnc2c1,n,-73,11µM,n,n
CCN1C(=O)/C(=C/c2ccc(N(CC)CC)cc2OC)C(=O)NC1=S,n,n,n,35µM,n
COc1ccc2ccccc2c1CN1CCOc2ccc(CN3CCN(CCO)CC3)cc2C1,x,x,x,n,x
Cc1ccc(NS(=O)(=O)c2ccc(Cl)c(C(=O)Nc3ccccc3-c3nc4ccccc4[nH]3)c2)cc1C,n,-85,3.5µM,n,n
NC(=O)C1Cc2ccccc2CN1C(=O)c1cc(C2CC2)nn1-c1ccccc1 (stereo unspecified),x,-76.9,u,n,n
CCOc1ccc(CNC(=O)c2cccc(NC(=O)N3CCSc4ncccc43)c2)cc1,n,u,x,n,x
CCCCNC(=O)C[C@@H]1C[C@@]2(C(=O)OC)CCCCC=C2N(Cc2ccccc2)C1=O,x,n,x,n,x
CCOc1ccc(CN(C)Cc2cc(=O)oc3c(C)c(C)ccc23)cc1OC,x,n,11.2µM,u,x
O=C(Nc1ccc(N2CCN(C(=O)c3ccco3)CC2)c(Cl)c1)c1c(F)c(F)c(F)c(F)c1F,u,n,u,28µM,n
CCCNC(=O)c1cnc2sc(N3CCCCCC3)nn2c1=O,n,n,x,n,x
Cc1cc(S(=O)(=O)N2CC(=O)N(CCc3ccccc3)C(=O)C2)ccc1F,n,-89,n,n,n
COc1ccc2c(c1)CCc1cnc(N)nc1-2,n,-68,u,n,n
CC(CCCC(C)(C)O)NC(=O)c1ccc2oc(CCc3ccccc3)nc2c1 (stereo unspecified),n,n,u,u,n
O=C(NCCc1ccccc1)c1cccc(NC(=O)C2CC2)c1,x,n,0.562µM,n,x
O=C(NNc1ccc([N+](=O)[O-])cc1[N+](=O)[O-])c1ccco1,n,x,n,20µM,n
O=C(C1CCCN(S(=O)(=O)c2cccc3nsnc23)C1)N1CCc2ccccc2C1 (stereo unspecified),u,n,u,25µM,n
Cc1cccc(OCC(=O)NNc2c3ccccc3nc3ccccc23)c1,n,-97,1µM,u,n
O=C(NC1CCCCCC1)c1c2c(nc3ccccc13)CCN(Cc1ccccc1)C2,n,n,u,n,n
CCN(CC)CCCNC(=O)c1sc2nc3n(c(=O)c2c1C)CCCCC3,n,n,x,n,x
SMILES,AmpC detergent,HCMV inh,HCV inh,FMDV antiviral,AmpC no deterg
CCN(c1ccc(OC)cc1)S(=O)(=O)c1cc(-c2cc(C)no2)ccc1OC,n,n,u,n,n
COC1=C(N)C(=O)c2nc(-c3nc(C(=O)O)c(C)c(-c4ccc(OC)c(OC)c4O)c3N)ccc2C1=O,n,x,0.316µM,3.98µM,n
O=C(Nc1ccc(C(=O)OCc2cc(=O)n3nc(C4CC4)sc3n2)cc1)c1ccccc1,n,n,x,u,x
Nc1ccc2c(Cl)cc(Cl)cc2c1,x,n,x,n,x
CCOC(=O)c1c(C)nc2sc(C(=O)Nc3ccccc3)c(N)c2c1-c1ccc(OC)cc1,u,x,6.3µM,n,n
Cc1ccccc1/C=N/Nc1ccnc2cc(Cl)ccc12,n,-69,u,u,n
O=C(CSc1nc(-c2ccc(Cl)cc2)cs1)Nc1cccc([N+](=O)[O-])c1,n,n,13µM,n,n

# Compound activity (PubChem BioAssay)
